Test results as given in PubChem BioAssay AID1159580 (chemical genetic matrix, 2015).
Where “and” joins values, the source holds several entries; their conditions need not be identical. Identical values can stand only once. Screen size: about 5,500 compounds; about 2,000 (36%) were called active. Inconclusive results (about 18%) are left out. No stated cut-off is given here; in the data, active means normalized growth mostly below about 0.91 (no sharp cut-off); inconclusive means no clear call, values can overlap the other calls; inactive means mostly above about 0.92. This is one part of the list.

Test: chemical genetic growth profiling, strain panel (AID 1159580);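 further: tested at 20 µM; growth read once vehicle control cultures reached saturation at 30 °C; 1 = growth at the plate median or of vehicle wells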
Conditions: S. cerevisiae deletion strains, growth OD

Measured: normalized growth

CC(=O)Oc1ccc(C(c2ccc(OC(C)=O)cc2)c2ccccn2)cc1
inactive: locus YAL021C, strain ccr4, stronger effect = lower value 1.02 | locus YAL026C, strain drs2, stronger effect = lower value 1.02 | locus YAL030W, strain snc1, stronger effect = lower value 1.01 | locus YBL061C, strain skt5, stronger effect = lower value 1.01 | locus YBR009C, strain hhf1, stronger effect = lower value 1.04 | locus YBR021W, strain FUR4, stronger effect = lower value 0.998 | locus YBR023C, strain chs3, stronger effect = lower value 1.02 | locus YBR171W, strain sec66, stronger effect = lower value 1.02 | locus YBR229C, strain ROT2, stronger effect = lower value 0.969 | locus YBR231C, strain swc5, stronger effect = lower value 0.997 | locus YBR279W, strain paf1, stronger effect = lower value 1.01 | locus YCL011C, strain gbp2, stronger effect = lower value 1.02 | locus YCL016C, strain dcc1, stronger effect = lower value 1.02 | locus YCL029C, strain bik1, stronger effect = lower value 0.988 | locus YCL069W, strain vba3, stronger effect = lower value 1.01 | locus YCR088W, strain abp1, stronger effect = lower value 1.02 | locus YDL005C, strain med2, stronger effect = lower value 1.01 | locus YDL035C, strain GPR1, stronger effect = lower value 1.03 | locus YDL040C, strain nat1, stronger effect = lower value 1.01 | locus YDL074C, strain BRE1, stronger effect = lower value 0.995 | locus YDL101C, strain DUN1, stronger effect = lower value 0.974 | locus YDL185W, strain tfp1, stronger effect = lower value 0.993 | locus YDL192W, strain arf1, stronger effect = lower value 0.984 | locus YDR001C, strain nth1, stronger effect = lower value 1.02 | locus YDR069C, strain doa4, stronger effect = lower value 1.01 | locus YDR101C, strain arx1, stronger effect = lower value 0.996 | locus YDR137W, strain rgp1, stronger effect = lower value 1.02 | locus YDR150W, strain NUM1, stronger effect = lower value 0.99 | locus YDR159W, strain sac3, stronger effect = lower value 0.993 | locus YDR162C, strain NBP2, stronger effect = lower value 1.03 | locus YDR195W, strain ref2 0.985 | locus YDR297W, strain sur2, stronger effect = lower value 1.02 | locus YDR318W, strain mcm21, stronger effect = lower value 0.994 | locus YDR334W, strain swr1, stronger effect = lower value 1.02 | locus YDR335W, strain msn5, stronger effect = lower value 1.02 | locus YDR388W, stronger effect = lower value 0.987 | locus YDR392W, strain spt3, stronger effect = lower value 1.03 | locus YDR502C, strain sam2, stronger effect = lower value 0.999 | locus YEL003W, strain gim4, stronger effect = lower value 1.02 | locus YEL037C, strain rad23, stronger effect = lower value 1.02 | locus YEL061C, strain CIN8 (second series), stronger effect = lower value 1.01 | locus YEL061C, strain CIN8, stronger effect = lower value 0.99 | locus YER015W, strain faa2, stronger effect = lower value 1.01 | locus YER016W, strain bim1, stronger effect = lower value 1.03 | locus YER110C, stronger effect = lower value 0.977 | locus YER111C, strain swi4, stronger effect = lower value 1.01 | locus YER155C, strain BEM2 (second series), stronger effect = lower value 1.03 | locus YER155C, strain BEM2, stronger effect = lower value 0.983 | locus YER167W, strain BCK2, stronger effect = lower value 1 | locus YFR010W, strain ubp6, stronger effect = lower value 0.996 | locus YGL078C, strain dbp3, stronger effect = lower value 0.991 | locus YGL086W, strain mad1, stronger effect = lower value 0.982 | locus YGL167C, strain pmr1, stronger effect = lower value 1.03 | locus YGL173C, strain kem1, stronger effect = lower value 1.02 | locus YGL227W, strain vid30, stronger effect = lower value 1.01 | locus YGL240W, strain doc1, stronger effect = lower value 1 | locus YGL248W, strain PDE1, stronger effect = lower value 0.966 | locus YGL253W, strain hxk2, stronger effect = lower value 1.03 | locus YGR135W, strain pre9, stronger effect = lower value 0.996 | locus YGR229C, strain SMI1, stronger effect = lower value 1.01 | locus YGR252W, strain gcn5, stronger effect = lower value 0.961 | locus YHR013C, strain ard1, stronger effect = lower value 1.06 | locus YHR027C, strain rpn1, stronger effect = lower value 1.02 | locus YHR030C, strain SLT2, stronger effect = lower value 0.99 and 1.02 | locus YHR079C, strain IRE1 (second series), stronger effect = lower value 0.993 | locus YHR079C, strain IRE1, stronger effect = lower value 0.983 | locus YHR094C, strain hxt1, stronger effect = lower value 0.989 | locus YHR129C, strain ARP1, stronger effect = lower value 0.989 | locus YHR142W, strain chs7, stronger effect = lower value 1.01 | locus YHR200W, strain rpn10, stronger effect = lower value 0.984 | locus YIL066C, strain RNR3, stronger effect = lower value 1.02 | locus YIL073C, strain SPO22, stronger effect = lower value 1.01 | locus YIL125W, strain kgd1, stronger effect = lower value 0.985 | locus YIR030C, strain dcg1, stronger effect = lower value 0.999 | locus YJL092W, strain hpr5, stronger effect = lower value 1.01 | locus YJL095W, strain BCK1 (second series), stronger effect = lower value 1.03 | locus YJL095W, strain BCK1, stronger effect = lower value 0.975 and 1 | locus YJL115W, strain asf1, stronger effect = lower value 1.01 | locus YJL129C, strain trk1, stronger effect = lower value 1.03 | locus YJL134W, strain LCB3, stronger effect = lower value 0.987 | locus YJL154C, strain vps35, stronger effect = lower value 1.01 | locus YJL164C, strain tpk1, stronger effect = lower value 1.02 | locus YJL166W, strain qcr8, stronger effect = lower value 1 | locus YJL168C, strain set2, stronger effect = lower value 0.985 | locus YJL187C, strain SWE1 (second series), stronger effect = lower value 0.967 | locus YJR043C, strain POL32, stronger effect = lower value 1.02 | locus YJR066W, strain TOR1, stronger effect = lower value 0.976
